The text below walks through data of PubChem BioAssay.

Several values for one entry are separate records, joined by “and”; a condition that tells them apart may be missing. Equal values may be shown once. The source holds several records for some structures; these can differ, active in one and inactive in another. Activity calls are given as the source filed them.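 Rule for the calls, unless noted: active = efflux inhibition above 0.42, the validation set average plus 4 SD; inconclusive = no clear call, values can overlap the other calls; inactive = the rest.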

System in the first experiment: not listed separately
Description: inhibitors of fungal efflux pumps CDR1, CDR2, MDR1, pilot screen, validation compound set, multiplex, phenotypic (AID 588506).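 Note: Nile Red retained in cells so higher fluorescence means more efflux inhibition; 0 = negative control wells and 1 = enniatin B 25 µM full block.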 The conditions noted are these: S. cerevisiae pump-expressing triplex, Nile Red efflux flow cytometry; at 10 µM; stronger effect = higher value; the pumps come from Candida albicans. A general note: Flow cytometry measures light scatter and fluorescence of single cells or particles in a stream.
On to `COc1cc(C2NCCc3c2[nH]c2ccccc32)ccc1OC(C)C` (stereo not given), for which the efflux inhibition (fraction of control) is 0.08 (inactive).
Consider `O=C(CSCc1ccccc1)NCCCN1CCOCC1`, for which the efflux inhibition (fraction of control) was 0.17 (inactive).
For the compound `O=C(N1CCCCC1)C1(c2ccccc2)CCOCC1`, the efflux inhibition (fraction of control) was -0.17 (inactive).
On to `CCCC(=O)O[C@]1(C(=O)COC(C)=O)CC[C@H]2[C@@H]3C[C@H](F)C4=CC(=O)C=C[C@]4(C)[C@@]3(F)[C@@H](O)C[C@@]21C`, for which the efflux inhibition (fraction of control) was -0.06 (inactive).
For the compound `O=c1ccc2c(o1)/C(=C/C=C(Cl)Cl)CCC2`, the efflux inhibition (fraction of control) is -0.06 (inactive).
Same read-out and setting: as for `COc1cc(Cc2cnc(N)nc2N)cc(OC)c1OC`, the figure is 0.61 (active) and 0.18 (inactive); as for `O=C(CC(NC(=O)OCc1ccccc1)C(=O)O)OCc1ccccc1` (stereo not given), -0.07 (inactive); as for `O=c1c(-c2ccccc2)c(O)c2cccc3c2n1CCC3`, -0.09 (inactive).
As for `O=C(O)C1CCN(C(=O)COc2ccc3c4c(c(=O)oc3c2)CCC4)CC1`, the efflux inhibition (fraction of control) is 0 (inactive).
With `CCOC(=O)c1cccc(P(C)(C)=O)c1`, the efflux inhibition (fraction of control) is -0.04 (inactive).
For `O=C(O)c1cc2cc(F)ccc2[nH]1`, the efflux inhibition (fraction of control) is -0.14 (inactive).
Turning to `O=C(O)c1ccccc1C(=O)OCCCCOC(=O)c1ccccc1C(=O)O`, the efflux inhibition (fraction of control) is 0.21 (inactive).
In the case of `Cn1nc(-c2ccc(Cl)cc2)nc2c(=O)n(C)c(=O)nc1-2`, the efflux inhibition (fraction of control) is 0.12 (inactive).
On to `O=c1[nH]c(=O)n([C@H]2C[C@H](O)[C@@H](CO)O2)cc1C(F)(F)F`, for which the efflux inhibition (fraction of control) was 0.02 (inactive).
For the compound `COc1ccc(-c2cc(C(=O)N3CCOCC3)c3cc(C)ccc3n2)cc1`, the efflux inhibition (fraction of control) was -0.09 (inactive).
For the compound `Cc1ccc2c(c1)c1c3n2CCCN(Cc2ccccc2)C3CCC1` (stereo not given), the efflux inhibition (fraction of control) was 0.33 (inactive).
Turning to `CCCCCCCC(=O)OCC(O)CO` (stereo not given), the efflux inhibition (fraction of control) is 0.02 (inactive).
The same measure, in the same setting: with `S=C(c1ccc2c(c1)OCO2)N1CCCCC1` the figure was 0.19 (inactive); with `COc1cc2cc(C)nc(Cc3cccc4ccccc34)c2cc1OC`, 0.04 (inactive); with `CCn1cc(C(=O)O)c(=O)c2ccc(C)nc21`, 0.085 (inactive).
For the compound `c1coc(-c2nnc3n2C2(CCCC2)Cc2ccccc2-3)c1`, the efflux inhibition (fraction of control) is -0.6 (inactive).
Take `COc1ccc(Cc2noc(CN(C)CCN3CCc4ccccc4C3)n2)cc1OC`: the efflux inhibition (fraction of control) was -0.1 (inactive).
Still for that read-out and setting: as for `CC1(C)c2ccccc2N2CC(=O)NC21/C=C/c1ccco1` (stereo not given), the figure is -0.16 (inactive).
Regarding `CC12CC(c3ccccc3O1)C(C(=O)N1CCOCC1)C(=O)N2` (stereo not given), the efflux inhibition (fraction of control) was -0.34 (inactive).
As to `O=C1CC(c2ccc(OCCCCCOc3ccc(C4CC(=O)NC4=O)cc3)cc2)C(=O)N1` (stereo not given), the efflux inhibition (fraction of control) was 0.11 (inactive).
Take `O=c1[nH]c(=O)n(C2CCCO2)cc1F` (stereo not given): the efflux inhibition (fraction of control) is 0.09 (inactive).
With `NC(N)=NC(=O)Cc1c(Cl)cccc1Cl`, the efflux inhibition (fraction of control) is -0.01 (inactive).
Consider `CCOC(=O)Cn1c(C)cc(=O)c2ccccc21`, for which the efflux inhibition (fraction of control) was 0.3 (inactive).
For `Cc1ccc(C(=O)Nc2ccccc2C(=O)NC(C(=O)O)C(C)C)cc1` (stereo not given), the efflux inhibition (fraction of control) is -0.06 (inactive).
`Cc1cc(O)c2/c(=N\N)c(-c3csc(C)n3)coc2c1`: the efflux inhibition (fraction of control) was -0.16 (inactive).
Regarding `O=C(CN1C(=O)/C(=C/c2cccc(Br)c2)SC1=S)Nc1cccnc1`, the efflux inhibition (fraction of control) was -0.41 (inactive).
The same measure, in the same setting: with `COc1ccc2[nH]c(CN3CCN(CC(C)C)C(CCO)C3)c(C)c2c1` (stereo not given) the figure was -0.06 (inactive); with `CC[N+](C)(C)c1cccc(O)c1`, -0.17 (inactive); with `COc1cccc2c(=O)c(C/C=C(/C)Cl)c(C)[nH]c12`, 0.01 (inactive).
Take `O=C(N/N=C/c1ccc([N+](=O)[O-])o1)c1ccc(O)cc1`: the efflux inhibition (fraction of control) was 0.12 (inactive).
Regarding `CC(=O)N1CCn2c3c(c4cc(C)ccc42)CCCC31` (stereo not given), the efflux inhibition (fraction of control) was 0.38 (inactive).
Still for that read-out and setting: with `Cc1ccc(CN2CCN(CCCc3ccccc3)CC2CCO)cc1` (stereo not given) the figure was -0.01 (inactive); with `CCC(C(=O)Nc1ccc2c(c1)OCCO2)c1ccccc1` (stereo not given), -0.03 (inactive); with `CN(C)CCC=C1c2ccccc2CCc2ccccc21`, -0.17 (inactive).
The same measure, in the same setting: with `CN(C)c1ccc(CNCCC(Cc2ccccc2)c2ccco2)cc1` (stereo not given) the figure was 0.17 (inactive).

Another experiment deals with ATP-binding cassette sub-family B member 6 (Homo sapiens) (UniProt Q9NP58). Nature of the experiment: ABCB6 transporter inhibitors, pilot screen, K562-ABCB6 cells, flow cytometry, validation set (AID 588550;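 active = inhibition above the screen-wide mean plus 3 SD, about 51%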;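 note: 0% = DMSO wells and 100% = benzethonium chloride 70 µM positive control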). The conditions noted are these: K562-ABCB6 porphyrin accumulation, 1 h, at 10 µM, stronger effect = higher value.
ATP-binding cassette sub-family B member 6 (Homo sapiens), sequence (Q9NP58 whole entry, looked up): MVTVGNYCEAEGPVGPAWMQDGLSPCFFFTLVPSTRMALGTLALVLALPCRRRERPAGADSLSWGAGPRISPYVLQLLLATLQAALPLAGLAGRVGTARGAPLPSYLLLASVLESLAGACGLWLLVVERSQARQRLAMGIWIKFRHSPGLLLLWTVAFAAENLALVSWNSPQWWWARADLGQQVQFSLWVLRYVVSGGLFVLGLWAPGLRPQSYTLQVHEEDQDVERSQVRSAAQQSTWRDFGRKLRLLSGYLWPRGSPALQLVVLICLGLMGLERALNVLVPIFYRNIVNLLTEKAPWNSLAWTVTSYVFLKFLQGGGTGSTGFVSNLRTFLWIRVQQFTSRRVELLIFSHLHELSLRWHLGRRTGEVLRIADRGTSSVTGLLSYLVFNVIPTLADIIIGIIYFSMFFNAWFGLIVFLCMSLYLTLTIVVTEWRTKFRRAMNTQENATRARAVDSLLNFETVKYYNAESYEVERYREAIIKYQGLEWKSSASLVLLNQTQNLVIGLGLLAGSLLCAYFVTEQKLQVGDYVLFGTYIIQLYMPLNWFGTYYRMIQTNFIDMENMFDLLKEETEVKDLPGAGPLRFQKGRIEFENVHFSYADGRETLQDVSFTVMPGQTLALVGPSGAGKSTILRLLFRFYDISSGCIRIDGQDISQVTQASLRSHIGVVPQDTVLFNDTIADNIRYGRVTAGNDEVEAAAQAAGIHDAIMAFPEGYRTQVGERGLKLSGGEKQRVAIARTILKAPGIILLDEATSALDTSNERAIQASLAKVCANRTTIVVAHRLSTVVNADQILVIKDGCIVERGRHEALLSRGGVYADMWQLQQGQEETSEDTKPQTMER
A word on the inhibition: it is the relative decrease from the control value, in per cent. Turning to `COc1cc(C2NCCc3c2[nH]c2ccccc32)ccc1OC(C)C` (stereo not given), the inhibition was 9% (inactive).
Turning to `O=C(CSCc1ccccc1)NCCCN1CCOCC1`, the inhibition was 15% (inactive).
On to `O=C(N1CCCCC1)C1(c2ccccc2)CCOCC1`, for which the inhibition is 5% (inactive).
Consider `CCCC(=O)O[C@]1(C(=O)COC(C)=O)CC[C@H]2[C@@H]3C[C@H](F)C4=CC(=O)C=C[C@]4(C)[C@@]3(F)[C@@H](O)C[C@@]21C`, for which the inhibition was 2% (inactive).
`O=c1ccc2c(o1)/C(=C/C=C(Cl)Cl)CCC2`: the inhibition was 6% (inactive).
Turning to `COc1cc(Cc2cnc(N)nc2N)cc(OC)c1OC`, the inhibition is -11% (inactive) and 7% (inactive).
Consider `O=C(CC(NC(=O)OCc1ccccc1)C(=O)O)OCc1ccccc1` (stereo not given), for which the inhibition was 22% (inactive).
The same measure, in the same setting: as for `O=c1c(-c2ccccc2)c(O)c2cccc3c2n1CCC3`, the figure is 1% (inactive); as for `O=C(O)C1CCN(C(=O)COc2ccc3c4c(c(=O)oc3c2)CCC4)CC1`, 3% (inactive).
Regarding `CCOC(=O)c1cccc(P(C)(C)=O)c1`, the inhibition is -7% (inactive).
Take `O=C(O)c1cc2cc(F)ccc2[nH]1`: the inhibition was 14% (inactive).
For the compound `O=C(O)c1ccccc1C(=O)OCCCCOC(=O)c1ccccc1C(=O)O`, the inhibition is 2% (inactive).
For the compound `Cn1nc(-c2ccc(Cl)cc2)nc2c(=O)n(C)c(=O)nc1-2`, the inhibition was -16% (inactive).
Consider `O=c1[nH]c(=O)n([C@H]2C[C@H](O)[C@@H](CO)O2)cc1C(F)(F)F`, for which the inhibition is 1% (inactive).
As to `COc1ccc(-c2cc(C(=O)N3CCOCC3)c3cc(C)ccc3n2)cc1`, the inhibition is 7% (inactive).
As to `Cc1ccc2c(c1)c1c3n2CCCN(Cc2ccccc2)C3CCC1` (stereo not given), the inhibition is 6% (inactive).
With `CCCCCCCC(=O)OCC(O)CO` (stereo not given), the inhibition was 5% (inactive).
With `S=C(c1ccc2c(c1)OCO2)N1CCCCC1`, the inhibition was 12% (inactive).
On to `COc1cc2cc(C)nc(Cc3cccc4ccccc34)c2cc1OC`, for which the inhibition is -9% (inactive).
On to `CCn1cc(C(=O)O)c(=O)c2ccc(C)nc21`, for which the inhibition was -8% (inactive).
Take `c1coc(-c2nnc3n2C2(CCCC2)Cc2ccccc2-3)c1`: the inhibition was 14% (inactive).
Consider `COc1ccc(Cc2noc(CN(C)CCN3CCc4ccccc4C3)n2)cc1OC`, for which the inhibition is -12% (inactive).
As for `CC1(C)c2ccccc2N2CC(=O)NC21/C=C/c1ccco1` (stereo not given), the inhibition is -36% (inactive).
Turning to `CC12CC(c3ccccc3O1)C(C(=O)N1CCOCC1)C(=O)N2` (stereo not given), the inhibition is 8% (inactive).
Turning to `O=C1CC(c2ccc(OCCCCCOc3ccc(C4CC(=O)NC4=O)cc3)cc2)C(=O)N1` (stereo not given), the inhibition was 11% (inactive).
For the compound `O=c1[nH]c(=O)n(C2CCCO2)cc1F` (stereo not given), the inhibition was 14% (inactive).
As for `NC(N)=NC(=O)Cc1c(Cl)cccc1Cl`, the inhibition is 18% (inactive).
On to `CCOC(=O)Cn1c(C)cc(=O)c2ccccc21`, for which the inhibition is 0% (inactive).
Regarding `Cc1ccc(C(=O)Nc2ccccc2C(=O)NC(C(=O)O)C(C)C)cc1` (stereo not given), the inhibition was 3% (inactive).
Regarding `Cc1cc(O)c2/c(=N\N)c(-c3csc(C)n3)coc2c1`, the inhibition is 3% (inactive).
As for `O=C(CN1C(=O)/C(=C/c2cccc(Br)c2)SC1=S)Nc1cccnc1`, the inhibition is -10% (inactive).
Turning to `COc1ccc2[nH]c(CN3CCN(CC(C)C)C(CCO)C3)c(C)c2c1` (stereo not given), the inhibition is 6% (inactive).
In the case of `CC[N+](C)(C)c1cccc(O)c1`, the inhibition was -7% (inactive).
Consider `COc1cccc2c(=O)c(C/C=C(/C)Cl)c(C)[nH]c12`, for which the inhibition was 3% (inactive).
Take `O=C(N/N=C/c1ccc([N+](=O)[O-])o1)c1ccc(O)cc1`: the inhibition was 8% (inactive).
Consider `CC(=O)N1CCn2c3c(c4cc(C)ccc42)CCCC31` (stereo not given), for which the inhibition was -1% (inactive).
For the compound `Cc1ccc(CN2CCN(CCCc3ccccc3)CC2CCO)cc1` (stereo not given), the inhibition was -8% (inactive).
As for `CCC(C(=O)Nc1ccc2c(c1)OCCO2)c1ccccc1` (stereo not given), the inhibition is -7% (inactive).
On to `CN(C)CCC=C1c2ccccc2CCc2ccccc21`, for which the inhibition is 6% (inactive).
`CN(C)c1ccc(CNCCC(Cc2ccccc2)c2ccco2)cc1` (stereo not given): the inhibition was 4% (inactive).
